Data reported in ChEMBL document CHEMBL1961873, “Compounds: GSK PKIS; Assays: Nanosyn kinase panel” (2012).

Assays:
[1] = molecular target: T1, Inhibitor of nuclear factor kappa-B kinase subunit epsilon (Homo sapiens) (UniProt Q14164); conditions: at 1 µM;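 note: reported values are averaged percent inhibition figures against human IKKε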
T1 sequence (whole entry): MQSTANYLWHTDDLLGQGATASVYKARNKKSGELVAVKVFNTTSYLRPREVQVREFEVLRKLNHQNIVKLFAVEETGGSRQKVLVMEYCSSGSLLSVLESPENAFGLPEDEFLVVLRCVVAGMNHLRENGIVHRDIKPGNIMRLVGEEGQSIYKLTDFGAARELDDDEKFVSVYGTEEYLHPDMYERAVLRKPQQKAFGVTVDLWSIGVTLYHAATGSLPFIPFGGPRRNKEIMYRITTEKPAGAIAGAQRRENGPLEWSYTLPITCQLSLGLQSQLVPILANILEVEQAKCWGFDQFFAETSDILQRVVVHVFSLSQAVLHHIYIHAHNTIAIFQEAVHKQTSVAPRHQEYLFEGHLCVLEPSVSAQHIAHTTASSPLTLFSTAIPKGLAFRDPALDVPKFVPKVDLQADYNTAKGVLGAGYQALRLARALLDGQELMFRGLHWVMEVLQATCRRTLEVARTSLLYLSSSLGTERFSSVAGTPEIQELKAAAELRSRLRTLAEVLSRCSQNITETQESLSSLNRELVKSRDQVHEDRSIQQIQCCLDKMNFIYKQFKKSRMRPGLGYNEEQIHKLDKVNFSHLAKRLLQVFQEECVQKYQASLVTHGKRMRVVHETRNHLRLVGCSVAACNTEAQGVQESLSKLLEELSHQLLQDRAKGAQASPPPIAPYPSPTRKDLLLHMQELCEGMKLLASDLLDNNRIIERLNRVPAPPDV

[2] = molecular target: T2, Serine/threonine-protein kinase Nek1 (Homo sapiens) (UniProt Q96PY6); conditions: at 0.1 µM
T2 sequence (whole entry): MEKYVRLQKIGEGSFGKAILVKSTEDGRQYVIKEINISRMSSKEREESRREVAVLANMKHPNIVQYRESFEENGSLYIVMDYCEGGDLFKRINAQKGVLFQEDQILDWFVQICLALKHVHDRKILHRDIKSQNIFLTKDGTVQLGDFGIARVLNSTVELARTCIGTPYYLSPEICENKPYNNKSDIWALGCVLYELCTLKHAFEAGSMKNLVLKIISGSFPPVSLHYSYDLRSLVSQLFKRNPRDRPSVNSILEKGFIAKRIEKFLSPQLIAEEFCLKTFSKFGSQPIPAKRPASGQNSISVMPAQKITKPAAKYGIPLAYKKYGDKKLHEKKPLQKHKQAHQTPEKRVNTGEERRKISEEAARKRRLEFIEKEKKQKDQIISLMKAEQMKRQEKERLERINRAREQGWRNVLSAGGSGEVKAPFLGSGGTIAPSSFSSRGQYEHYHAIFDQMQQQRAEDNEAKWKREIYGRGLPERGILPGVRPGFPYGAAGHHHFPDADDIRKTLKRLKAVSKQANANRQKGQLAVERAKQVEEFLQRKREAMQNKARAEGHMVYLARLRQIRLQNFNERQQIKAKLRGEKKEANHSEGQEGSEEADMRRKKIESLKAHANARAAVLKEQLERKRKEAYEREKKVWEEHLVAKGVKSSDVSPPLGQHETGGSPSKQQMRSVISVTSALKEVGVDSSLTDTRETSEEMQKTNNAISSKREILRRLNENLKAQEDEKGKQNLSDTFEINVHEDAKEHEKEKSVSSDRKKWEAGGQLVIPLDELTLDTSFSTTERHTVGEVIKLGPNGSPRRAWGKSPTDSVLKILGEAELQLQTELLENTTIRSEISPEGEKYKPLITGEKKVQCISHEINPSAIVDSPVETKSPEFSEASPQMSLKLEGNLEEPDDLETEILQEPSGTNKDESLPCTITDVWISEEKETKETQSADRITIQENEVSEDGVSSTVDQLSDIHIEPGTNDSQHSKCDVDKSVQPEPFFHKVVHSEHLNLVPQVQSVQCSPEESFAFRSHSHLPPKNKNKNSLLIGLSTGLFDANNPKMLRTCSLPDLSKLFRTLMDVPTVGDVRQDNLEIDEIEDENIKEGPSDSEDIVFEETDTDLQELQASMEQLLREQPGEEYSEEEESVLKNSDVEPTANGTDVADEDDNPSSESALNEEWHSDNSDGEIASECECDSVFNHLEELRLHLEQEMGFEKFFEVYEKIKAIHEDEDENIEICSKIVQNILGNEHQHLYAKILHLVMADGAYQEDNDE

[3] = molecular target: T2, Serine/threonine-protein kinase Nek1 (Homo sapiens); conditions: at 1 µM
[4] = molecular target: T3, Serine/threonine-protein kinase Nek2 (Homo sapiens) (UniProt P51955); conditions: at 0.1 µM
T3 sequence (whole entry): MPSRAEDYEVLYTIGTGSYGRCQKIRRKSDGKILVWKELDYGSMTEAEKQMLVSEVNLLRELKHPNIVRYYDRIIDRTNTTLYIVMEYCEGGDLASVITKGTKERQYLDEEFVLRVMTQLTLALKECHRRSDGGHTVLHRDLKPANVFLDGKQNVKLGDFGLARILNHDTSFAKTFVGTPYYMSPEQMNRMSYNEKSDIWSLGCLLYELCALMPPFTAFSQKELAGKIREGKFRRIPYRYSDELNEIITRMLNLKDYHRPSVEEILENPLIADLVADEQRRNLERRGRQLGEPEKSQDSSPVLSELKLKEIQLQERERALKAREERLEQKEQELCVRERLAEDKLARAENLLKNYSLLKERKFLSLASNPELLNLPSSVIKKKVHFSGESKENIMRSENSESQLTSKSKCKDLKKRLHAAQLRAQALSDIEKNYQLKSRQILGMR

[5] = molecular target: T3, Serine/threonine-protein kinase Nek2 (Homo sapiens); conditions: at 1 µM
[6] = molecular target: Serine/threonine-protein kinase Nek6 (Homo sapiens) (UniProt Q9HC98); conditions: at 0.1 µM
Sequence of Serine/threonine-protein kinase Nek6 (Homo sapiens) (Q9HC98 whole entry): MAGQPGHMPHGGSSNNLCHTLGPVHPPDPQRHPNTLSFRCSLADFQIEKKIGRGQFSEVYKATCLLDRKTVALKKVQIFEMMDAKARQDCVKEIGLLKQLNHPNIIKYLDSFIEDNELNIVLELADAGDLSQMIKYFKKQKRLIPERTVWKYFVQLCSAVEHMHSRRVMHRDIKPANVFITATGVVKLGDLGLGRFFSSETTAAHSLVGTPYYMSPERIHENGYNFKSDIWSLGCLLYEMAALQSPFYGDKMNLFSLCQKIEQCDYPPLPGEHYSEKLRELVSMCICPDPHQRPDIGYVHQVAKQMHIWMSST

[7] = molecular target: Serine/threonine-protein kinase Nek6 (Homo sapiens) (UniProt Q9HC98); conditions: at 1 µM
[8] = molecular target: Serine/threonine-protein kinase Nek7 (Homo sapiens) (UniProt Q8TDX7); conditions: at 0.1 µM
Sequence of Serine/threonine-protein kinase Nek7 (Homo sapiens) (Q8TDX7 whole entry, looked up): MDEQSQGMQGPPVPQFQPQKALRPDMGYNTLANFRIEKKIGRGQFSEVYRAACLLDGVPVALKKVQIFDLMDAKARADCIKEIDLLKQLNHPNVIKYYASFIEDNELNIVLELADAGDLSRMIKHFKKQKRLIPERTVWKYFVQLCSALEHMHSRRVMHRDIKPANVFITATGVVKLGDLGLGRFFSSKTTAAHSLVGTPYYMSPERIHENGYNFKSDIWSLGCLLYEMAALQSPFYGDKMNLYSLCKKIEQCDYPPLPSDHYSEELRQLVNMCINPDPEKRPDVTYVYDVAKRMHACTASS

[9] = molecular target: Serine/threonine-protein kinase Nek7 (Homo sapiens) (UniProt Q8TDX7); conditions: at 1 µM
[10] = molecular target: T4, Serine/threonine-protein kinase Nek9 (Homo sapiens) (UniProt Q8TD19); conditions: at 0.1 µM
T4 sequence (whole entry): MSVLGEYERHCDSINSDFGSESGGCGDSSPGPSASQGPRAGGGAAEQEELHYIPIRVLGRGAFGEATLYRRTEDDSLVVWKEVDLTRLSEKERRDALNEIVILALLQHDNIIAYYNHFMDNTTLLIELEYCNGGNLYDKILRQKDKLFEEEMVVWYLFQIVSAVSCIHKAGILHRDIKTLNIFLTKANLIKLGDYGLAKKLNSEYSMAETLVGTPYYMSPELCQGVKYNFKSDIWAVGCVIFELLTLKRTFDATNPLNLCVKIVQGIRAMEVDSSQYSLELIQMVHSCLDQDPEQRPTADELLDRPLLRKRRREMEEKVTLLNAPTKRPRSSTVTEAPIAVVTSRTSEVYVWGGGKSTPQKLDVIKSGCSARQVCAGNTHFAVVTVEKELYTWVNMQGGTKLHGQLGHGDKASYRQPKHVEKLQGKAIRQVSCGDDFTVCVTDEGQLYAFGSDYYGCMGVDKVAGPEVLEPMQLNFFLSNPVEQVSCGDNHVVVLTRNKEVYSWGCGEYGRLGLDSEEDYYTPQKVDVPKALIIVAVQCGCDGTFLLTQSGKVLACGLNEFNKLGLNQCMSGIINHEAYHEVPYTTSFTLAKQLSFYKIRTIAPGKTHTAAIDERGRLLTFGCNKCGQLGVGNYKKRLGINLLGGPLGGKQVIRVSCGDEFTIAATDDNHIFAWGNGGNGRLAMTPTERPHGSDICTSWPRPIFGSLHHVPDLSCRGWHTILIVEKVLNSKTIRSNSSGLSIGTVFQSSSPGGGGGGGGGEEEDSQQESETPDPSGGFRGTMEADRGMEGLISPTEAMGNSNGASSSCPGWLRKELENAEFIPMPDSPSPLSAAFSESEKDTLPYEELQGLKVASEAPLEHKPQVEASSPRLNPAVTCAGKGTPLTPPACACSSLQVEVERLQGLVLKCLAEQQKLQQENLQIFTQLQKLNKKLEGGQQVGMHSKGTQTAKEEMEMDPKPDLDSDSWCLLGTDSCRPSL

[11] = molecular target: T4, Serine/threonine-protein kinase Nek9 (Homo sapiens); conditions: at 1 µM
[12] = molecular target: Serine/threonine-protein kinase PLK1 (Homo sapiens) (UniProt P53350); conditions: at 0.1 µM
Sequence of Serine/threonine-protein kinase PLK1 (Homo sapiens) (P53350 whole entry): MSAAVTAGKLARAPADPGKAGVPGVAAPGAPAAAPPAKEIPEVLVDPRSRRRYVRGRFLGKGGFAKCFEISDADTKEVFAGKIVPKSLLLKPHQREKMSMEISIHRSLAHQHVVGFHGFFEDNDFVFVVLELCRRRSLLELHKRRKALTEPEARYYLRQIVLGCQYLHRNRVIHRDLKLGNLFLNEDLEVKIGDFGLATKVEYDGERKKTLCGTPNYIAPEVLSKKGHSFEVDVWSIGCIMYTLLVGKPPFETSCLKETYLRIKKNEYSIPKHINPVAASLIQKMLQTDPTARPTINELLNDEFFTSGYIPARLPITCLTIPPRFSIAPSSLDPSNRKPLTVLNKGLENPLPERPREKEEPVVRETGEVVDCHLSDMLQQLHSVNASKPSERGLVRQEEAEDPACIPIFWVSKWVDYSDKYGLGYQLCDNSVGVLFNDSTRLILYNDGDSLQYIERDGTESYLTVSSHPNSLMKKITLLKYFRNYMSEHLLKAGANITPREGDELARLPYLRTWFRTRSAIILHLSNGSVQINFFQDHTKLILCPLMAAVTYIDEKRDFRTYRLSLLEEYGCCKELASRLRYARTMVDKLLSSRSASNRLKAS

[13] = molecular target: Serine/threonine-protein kinase PLK1 (Homo sapiens) (UniProt P53350); conditions: at 1 µM
[14] = molecular target: T5, Dual specificity protein kinase TTK (Homo sapiens) (UniProt P33981); conditions: at 0.1 µM
T5 sequence (whole entry): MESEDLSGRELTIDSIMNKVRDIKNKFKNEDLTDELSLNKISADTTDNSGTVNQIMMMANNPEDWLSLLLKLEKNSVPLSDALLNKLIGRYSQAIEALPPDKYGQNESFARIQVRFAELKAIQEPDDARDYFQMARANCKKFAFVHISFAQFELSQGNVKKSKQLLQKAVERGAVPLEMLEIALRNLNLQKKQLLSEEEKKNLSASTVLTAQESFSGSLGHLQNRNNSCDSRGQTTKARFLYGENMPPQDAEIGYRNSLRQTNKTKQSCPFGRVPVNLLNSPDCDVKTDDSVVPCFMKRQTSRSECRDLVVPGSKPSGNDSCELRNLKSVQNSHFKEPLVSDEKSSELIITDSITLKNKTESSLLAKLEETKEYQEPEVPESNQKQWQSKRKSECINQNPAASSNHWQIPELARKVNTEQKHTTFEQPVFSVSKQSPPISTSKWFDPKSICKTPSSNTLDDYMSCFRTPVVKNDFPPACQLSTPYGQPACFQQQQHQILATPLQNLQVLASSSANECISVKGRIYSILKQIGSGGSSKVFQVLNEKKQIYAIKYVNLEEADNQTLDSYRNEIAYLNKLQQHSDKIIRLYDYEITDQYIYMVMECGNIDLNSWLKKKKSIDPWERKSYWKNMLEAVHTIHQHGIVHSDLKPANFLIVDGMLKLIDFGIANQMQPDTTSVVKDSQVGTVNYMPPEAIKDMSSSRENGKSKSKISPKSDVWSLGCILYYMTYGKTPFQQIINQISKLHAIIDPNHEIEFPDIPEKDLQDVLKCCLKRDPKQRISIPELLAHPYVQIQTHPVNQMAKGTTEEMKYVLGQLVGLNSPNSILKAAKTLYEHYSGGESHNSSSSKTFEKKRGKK

[15] = test system: T6, Receptor-type tyrosine-protein kinase FLT3 (Homo sapiens), P36888 [D835Y]; conditions: at 1 µM
T6 sequence (whole entry): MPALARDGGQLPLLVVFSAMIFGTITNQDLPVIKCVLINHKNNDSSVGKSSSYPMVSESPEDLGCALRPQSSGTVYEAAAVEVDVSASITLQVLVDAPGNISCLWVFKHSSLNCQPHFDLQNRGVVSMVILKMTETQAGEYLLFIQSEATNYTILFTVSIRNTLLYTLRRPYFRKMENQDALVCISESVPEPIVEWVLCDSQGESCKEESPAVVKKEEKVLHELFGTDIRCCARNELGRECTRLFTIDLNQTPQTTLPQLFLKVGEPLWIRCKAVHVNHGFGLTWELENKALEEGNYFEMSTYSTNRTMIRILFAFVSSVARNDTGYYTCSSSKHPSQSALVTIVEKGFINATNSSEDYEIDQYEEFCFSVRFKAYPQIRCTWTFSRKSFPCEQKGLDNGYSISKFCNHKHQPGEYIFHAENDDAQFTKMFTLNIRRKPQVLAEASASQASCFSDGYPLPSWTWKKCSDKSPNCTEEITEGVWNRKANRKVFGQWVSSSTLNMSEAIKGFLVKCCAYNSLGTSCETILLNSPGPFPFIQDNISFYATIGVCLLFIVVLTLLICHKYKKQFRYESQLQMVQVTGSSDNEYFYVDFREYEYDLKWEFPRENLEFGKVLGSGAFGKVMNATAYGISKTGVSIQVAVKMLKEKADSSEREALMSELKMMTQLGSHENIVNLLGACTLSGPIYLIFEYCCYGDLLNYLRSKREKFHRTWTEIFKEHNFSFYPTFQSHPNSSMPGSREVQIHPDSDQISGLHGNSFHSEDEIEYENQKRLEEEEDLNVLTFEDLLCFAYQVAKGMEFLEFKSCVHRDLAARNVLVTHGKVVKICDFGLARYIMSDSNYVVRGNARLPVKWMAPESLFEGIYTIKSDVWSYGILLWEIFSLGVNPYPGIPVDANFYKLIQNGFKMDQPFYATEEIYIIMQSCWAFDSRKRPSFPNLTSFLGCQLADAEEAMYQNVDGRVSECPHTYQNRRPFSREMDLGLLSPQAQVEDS

[16] = molecular target: Vascular endothelial growth factor receptor 3 (Homo sapiens) (UniProt P35916); conditions: at 0.1 µM
Sequence of Vascular endothelial growth factor receptor 3 (Homo sapiens) (P35916 whole entry): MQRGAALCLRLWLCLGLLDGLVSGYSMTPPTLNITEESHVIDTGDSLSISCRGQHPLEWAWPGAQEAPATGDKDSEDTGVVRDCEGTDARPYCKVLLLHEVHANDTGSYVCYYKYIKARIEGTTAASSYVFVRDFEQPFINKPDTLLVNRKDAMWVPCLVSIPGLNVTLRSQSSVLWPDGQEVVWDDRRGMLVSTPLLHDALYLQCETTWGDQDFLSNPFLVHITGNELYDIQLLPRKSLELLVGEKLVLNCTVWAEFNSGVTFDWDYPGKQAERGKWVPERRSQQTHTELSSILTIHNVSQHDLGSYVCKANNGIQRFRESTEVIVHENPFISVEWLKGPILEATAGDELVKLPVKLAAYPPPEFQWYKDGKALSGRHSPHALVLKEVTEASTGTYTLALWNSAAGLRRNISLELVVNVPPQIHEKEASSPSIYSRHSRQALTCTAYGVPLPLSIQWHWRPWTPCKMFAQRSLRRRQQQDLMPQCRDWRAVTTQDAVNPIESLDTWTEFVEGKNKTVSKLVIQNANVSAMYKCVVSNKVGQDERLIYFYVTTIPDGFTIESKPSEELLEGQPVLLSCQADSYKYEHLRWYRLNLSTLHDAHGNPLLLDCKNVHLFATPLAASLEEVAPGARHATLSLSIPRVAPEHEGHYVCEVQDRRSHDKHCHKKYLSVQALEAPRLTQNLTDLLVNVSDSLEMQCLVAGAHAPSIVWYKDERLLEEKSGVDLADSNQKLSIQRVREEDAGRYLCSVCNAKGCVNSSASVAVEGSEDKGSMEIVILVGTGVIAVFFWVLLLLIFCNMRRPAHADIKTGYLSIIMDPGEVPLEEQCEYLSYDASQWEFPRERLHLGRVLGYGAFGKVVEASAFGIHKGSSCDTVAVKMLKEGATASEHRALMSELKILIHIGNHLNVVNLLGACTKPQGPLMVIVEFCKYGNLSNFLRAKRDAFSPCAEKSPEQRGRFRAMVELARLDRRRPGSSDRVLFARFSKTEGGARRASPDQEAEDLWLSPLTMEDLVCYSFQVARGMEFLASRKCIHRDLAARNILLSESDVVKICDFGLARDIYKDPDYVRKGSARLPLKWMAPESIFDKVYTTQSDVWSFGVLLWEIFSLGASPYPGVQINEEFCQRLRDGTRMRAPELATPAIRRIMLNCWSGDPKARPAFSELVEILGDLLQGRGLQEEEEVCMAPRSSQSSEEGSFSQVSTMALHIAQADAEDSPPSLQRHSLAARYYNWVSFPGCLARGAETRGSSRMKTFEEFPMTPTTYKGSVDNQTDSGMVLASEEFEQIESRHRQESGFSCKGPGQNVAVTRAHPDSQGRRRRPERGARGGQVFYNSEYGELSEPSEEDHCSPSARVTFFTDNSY

[17] = molecular target: Vascular endothelial growth factor receptor 3 (Homo sapiens) (UniProt P35916); conditions: at 1 µM
[18] = molecular target: Macrophage colony-stimulating factor 1 receptor (Homo sapiens) (UniProt P07333); conditions: at 0.1 µM
Sequence of Macrophage colony-stimulating factor 1 receptor (Homo sapiens) (P07333 whole entry): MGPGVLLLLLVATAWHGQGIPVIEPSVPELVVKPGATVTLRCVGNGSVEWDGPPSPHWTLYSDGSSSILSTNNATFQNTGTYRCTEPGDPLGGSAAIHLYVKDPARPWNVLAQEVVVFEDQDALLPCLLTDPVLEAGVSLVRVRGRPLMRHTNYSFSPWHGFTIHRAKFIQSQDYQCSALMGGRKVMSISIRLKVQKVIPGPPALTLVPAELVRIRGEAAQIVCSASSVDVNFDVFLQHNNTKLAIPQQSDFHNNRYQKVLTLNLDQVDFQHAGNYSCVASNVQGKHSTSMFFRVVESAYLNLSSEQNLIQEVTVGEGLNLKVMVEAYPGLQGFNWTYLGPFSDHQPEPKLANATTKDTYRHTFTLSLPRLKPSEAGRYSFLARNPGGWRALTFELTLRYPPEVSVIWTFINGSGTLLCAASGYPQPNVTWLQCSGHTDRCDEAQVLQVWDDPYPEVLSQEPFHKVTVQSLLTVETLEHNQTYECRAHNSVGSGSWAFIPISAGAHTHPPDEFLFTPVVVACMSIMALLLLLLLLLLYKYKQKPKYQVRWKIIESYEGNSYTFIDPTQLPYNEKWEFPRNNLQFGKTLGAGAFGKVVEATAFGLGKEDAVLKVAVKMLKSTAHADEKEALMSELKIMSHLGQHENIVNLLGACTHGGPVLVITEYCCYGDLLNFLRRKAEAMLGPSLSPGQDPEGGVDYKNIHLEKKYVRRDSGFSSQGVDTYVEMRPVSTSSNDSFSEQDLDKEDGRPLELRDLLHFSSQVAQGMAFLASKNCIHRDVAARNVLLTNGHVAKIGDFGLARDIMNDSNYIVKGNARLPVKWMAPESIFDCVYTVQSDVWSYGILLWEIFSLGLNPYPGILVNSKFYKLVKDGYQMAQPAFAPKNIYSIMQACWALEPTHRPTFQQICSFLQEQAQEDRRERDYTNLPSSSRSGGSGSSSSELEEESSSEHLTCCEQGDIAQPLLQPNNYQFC

[19] = molecular target: Macrophage colony-stimulating factor 1 receptor (Homo sapiens) (UniProt P07333); conditions: at 1 µM
[20] = molecular target: Tyrosine-protein kinase Fyn (Homo sapiens) (UniProt P06241); conditions: at 0.1 µM
Sequence of Tyrosine-protein kinase Fyn (Homo sapiens) (P06241 2-537 limits assumed): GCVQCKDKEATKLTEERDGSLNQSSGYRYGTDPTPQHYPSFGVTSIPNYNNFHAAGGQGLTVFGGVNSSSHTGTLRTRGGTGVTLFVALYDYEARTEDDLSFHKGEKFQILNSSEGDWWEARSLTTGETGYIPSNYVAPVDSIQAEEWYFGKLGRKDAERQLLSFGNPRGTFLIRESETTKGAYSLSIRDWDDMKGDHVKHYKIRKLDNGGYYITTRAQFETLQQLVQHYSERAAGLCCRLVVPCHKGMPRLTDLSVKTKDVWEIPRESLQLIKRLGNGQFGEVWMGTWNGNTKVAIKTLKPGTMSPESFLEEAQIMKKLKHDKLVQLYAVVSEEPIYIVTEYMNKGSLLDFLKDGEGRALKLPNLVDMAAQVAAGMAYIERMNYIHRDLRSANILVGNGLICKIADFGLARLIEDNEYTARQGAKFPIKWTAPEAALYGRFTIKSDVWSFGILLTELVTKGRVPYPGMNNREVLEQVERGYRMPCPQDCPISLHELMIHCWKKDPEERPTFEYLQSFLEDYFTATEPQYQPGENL

Structure (SMILES) | inhibition [1] [%] | inhibition [2] [%] | inhibition [3] [%] | inhibition [4] [%] | inhibition [5] [%] | inhibition [6] [%] | inhibition [7] [%] | inhibition [8] [%] | inhibition [9] [%] | inhibition [10] [%] | inhibition [11] [%] | inhibition [12] [%] | inhibition [13] [%] | inhibition [14] [%] | inhibition [15] [%] | inhibition [16] [%] | inhibition [17] [%] | inhibition [18] [%] | inhibition [19] [%] | inhibition [20] [%]
CC(=O)Nc1cccc(C#Cc2cncnc2Nc2ccc(OCc3cccc(F)c3)c(Cl)c2)c1 | -0.15 | 1.85 | 1.3 | 1.33 | 2.68 | 1.9 | 1.16 | 2.97 | 2.6 | 1.96 | 2.42 | 2.3 | 2.89 | 3.58 | -2.98 | 2.87 | 3.83 | 0.82 | 4.6 | 0.68
O=C(Nc1n[nH]c2cc(-c3ccc(F)cc3)ccc12)C1CC1 | 3.59 | 2.65 | 1.94 | 4.38 | 4.67 | 0.6 | 2.6 | 5.51 | 3 | 8.59 | 6.43 | 2.87 | 1.93 | 6.08 | 1.98 | 1.27 | 1.78 | 1.64 | 1.6 | 2.62
